Data as given in PubChem BioAssay.
Inconclusive results are not listed. A number with no mark means an inactive call. Activity calls are given as the source filed them.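 The calls were made as follows: active = cell viability at or below a set limit in both duplicate runs, the limit being the all-compound median minus 4 SD (cut at about 23% in these data, passing the limit was not always enough); inconclusive = no clear call, values can overlap the other calls; inactive = the rest.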

Test: growth suppression of beta-catenin knockout HCT116, pilot screen, human colon tumor cells (AID 823);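 also: 0% = wells killed by 20 µM Hyamine and 100% = untreated DMSO cell wells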
Settings: CellTiter-Glo, 60 h, at 10 µM, stronger effect = lower value

Q: For CCOC(=O)c1cc(NC(=O)SCC(=O)O)c(C)nc1C, which viability is on record?
A: 96.1%

Q: For Clc1c(CSc2nc3ccccc3o2)nc2sccn12, which viability is on record?
A: 77.3%

Q: For O=C(CCn1[nH]c(=O)c2ccccc2c1=O)NCCO, which viability is on record?
A: 102%

Q: For CC12CCC(C(=O)N3CCN(C(=O)C45CCC(C)(C(=O)O4)C5(C)C)CC3)(OC1=O)C2(C)C, which viability is on record?
A: 102%

Q: For COc1cccc(C2C(C(=O)c3cccs3)=C(O)C(=O)N2CCCn2ccnc2)c1OC (stereo not given), which viability is on record?
A: 89.1%

Q: With Cc1ccc(S(=O)(=O)N(CC(=O)N2CCC(C(N)=O)CC2)Cc2ccc(F)cc2)cc1 as the compound, how does the viability read?
A: 97.5%

Q: For COc1ccc(N2CCN(C(=O)CSc3ccccc3)CC2)cc1, which viability is on record?
A: 93.2%

Q: With COc1ccccc1N1CCN(C(=O)C2CCN(S(=O)(=O)c3ccc(F)cc3)CC2)CC1 as the compound, how does the viability read?
A: 81.2%

Q: Which viability does the source give for COCCN1C=C(C(=O)OC)C(c2cc3c(cc2Br)OCO3)C(C(=O)OC)=C1 here?
A: 58.3%

Q: For CC1=C(C(N)=O)C(c2ccccn2)n2nc(SCc3ccccc3)nc2N1 (stereo not given), which viability is on record?
A: 102%

Q: Which viability does the source give for O=C(/C=C/N1CCOCC1)c1ccc(-c2ccccc2)cc1 here?
A: 88.4%

Q: Which viability does the source give for CCOc1ccc(NS(=O)(=O)c2cc(Cl)ccc2OC)cc1 here?
A: 75.1%

Q: With COc1ccc(NC(=O)CC2CCCCC2)cc1OC as the compound, how does the viability read?
A: 96.3%

Q: Which viability does the source give for Cc1oc(-c2cccc(Cl)c2)nc1CN1CCC(C(=O)N2CCN(c3ccccc3F)CC2)CC1 here?
A: 17.2% (active)

Q: Which viability does the source give for O=C(Nc1ccc2c(c1)OCCO2)C1CCN(C(=O)c2ccc(F)cc2)CC1 here?
A: 92.3%

Q: With CCOC(=O)Nc1c(O)ccc2oc(C)c(-c3ccccc3)c12 as the compound, how does the viability read?
A: 79.4%

Q: With O=C(CCNS(=O)(=O)c1cccs1)Nc1ccccc1F as the compound, how does the viability read?
A: 90.8%

Q: For CCOC(=O)N1CCN(C(=O)CN(C2CCCCC2)S(=O)(=O)c2ccc(F)cc2)CC1, which viability is on record?
A: 99.8%

Q: With O=C(COc1ccc(F)cc1)Nc1ccc(-n2cnnn2)cc1 as the compound, how does the viability read?
A: 102%

Q: With O=C(Cn1c(=O)sc2ccccc21)NCCOc1ccccc1F as the compound, how does the viability read?
A: 108%

Q: Which viability does the source give for O=C(c1ccco1)c1nnn(Cc2ccccc2)c1-c1ccccc1 here?
A: 93.5%

Q: With O=C(Nc1ncc(Cc2ccccc2)s1)C1CCCO1 (stereo not given) as the compound, how does the viability read?
A: 103%

Q: Which viability does the source give for CC1=C(C(=O)OC2CCCCCC2)C(c2ccc(C)o2)C2=C(CCCC2=O)N1 (stereo not given) here?
A: 70.8%

Q: With CC12CN3CCN(CC(C3)C1(O)CN1CCCCC1)C2 (stereo not given) as the compound, how does the viability read?
A: 88.3%

Q: Which viability does the source give for CCn1c(C(C#N)/C(=N\S(=O)(=O)c2cccs2)c2ccccc2)nc2ccccc21 (stereo not given) here?
A: 87.4%

Q: With CCOC(=O)N1CCN(C(=O)c2cnn(-c3ccccc3)c2NC(=O)c2ccccc2F)CC1 as the compound, how does the viability read?
A: 99.4%

Q: Which viability does the source give for O=C(CCC(=O)OCC(=O)c1ccccc1)NC1CCCCC1 here?
A: 93.6%

Q: Which viability does the source give for O=C(Nc1nc2c(s1)CCCC2)C1COc2ccccc2O1 (stereo not given) here?
A: 90.3%

Q: Which viability does the source give for CCN(CC)S(=O)(=O)c1ccc2c(c1)nc(SCn1nnc3ccccc3c1=O)n2CC here?
A: 90.7%

Q: With Cc1ccc(N2C(=O)c3oc4ccccc4c(=O)c3C2c2cccc(O)c2)nc1 (stereo not given) as the compound, how does the viability read?
A: 73.1%

Q: With COc1cc(C(=O)NCCc2ccc3c(c2)OCCO3)ccc1OCC(=O)N1CCOCC1 as the compound, how does the viability read?
A: 97.6%

Q: For O=C(CN1CCN(Cc2ccccc2)CC1)NCC1COc2ccccc2O1 (stereo not given), which viability is on record?
A: 93.6%

Q: Which viability does the source give for Cc1nonc1NC(=O)c1ccccc1Br here?
A: 93.7%

Q: Which viability does the source give for Cc1cc(NC(=O)CSc2nc3c(c(-c4cccnc4)c2C#N)CCC3)no1 here?
A: 101%

Q: For Cc1onc(-c2ccccc2)c1C(=O)NCc1cccnc1, which viability is on record?
A: 98.2%

Q: For OC(CNCCc1ccccc1)c1ccccc1 (stereo not given), which viability is on record?
A: 95.4%

Q: For Cc1ccc(C)n1-c1ccc(N2CCOCC2)cc1, which viability is on record?
A: 8.5% (active)

Q: With C#CCOC(=O)C1C2C=CC(C2)C1C(=O)O (stereo not given) as the compound, how does the viability read?
A: 103%

Q: Which viability does the source give for Cc1ccc(C(=O)Nc2c(C(=O)N3CCOCC3)cnn2-c2ccccc2)cc1 here?
A: 103%

Q: Which viability does the source give for Clc1cccc(-c2nnc(-c3ccccc3)o2)c1 here?
A: 4.61% (active)
